# Sampled rows, rich in hits. Any-hit rate of the full collection: about 2.2%.
# HepG2 tox: HepG2 cytotoxicity, counter-screen for TGF-b inhibitors. HepG2 CAGA-GFP viability, ATP luminescence, 18 h. Potency, µM (highest dose often 46.1 µM), actives largely listed as cytotoxic. 410,000 tested, 0.76% active. AID 588856
#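 CellTiter-Glo luminescence gave cytotoxicity after 18 hours at 37 degrees C. The cells were HepG2 CAGA-GFP in 1% FBS DMEM, stimulated with 500 pg/mL TGF-beta after compound addition. %Activity was normalised to no-cell wells (complete cell-killing) and DMSO (no toxicity), and curves were fitted and classified.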
# TGFb inhibitor: inhibitors of TGF-b signaling. HepG2 CAGA-GFP TGF-b/SMAD3 reporter, GFP fluorescence, 18 h; TGF-beta stimulated, 500 pg/mL final. Potency, µM (highest dose often 46.1 µM), hits mostly inhibitors. 410,000 tested, 1.2% active; also: nearly all actives have a fitted effect of over 65% in size
#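 Smad-responsive CAGA-GFP expression was quantified in HEPG2 cells exposed to compounds and 500 pg/mL final TGF-beta for 18 h at 37 degrees C; unstimulated wells defined full inhibition.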
# LDHA block: inhibitors of human lactate dehydrogenase A | activity change, % (values are at about 110 or 230 µM) | P00338 | 480,000 tested, 0.15% active | purified LDHA, NADH/diaphorase-resazurin fluorescence; active compounds read low; in the data active = activity change below about -30%; inconclusive = mostly about -25% to -30%
#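 Remaining NADH was detected by diaphorase (0.133 mg/mL) converting 37 µM resazurin to fluorescent resorufin, read at 0 and 20 minutes. The preceding 5-minute room-temperature reaction used 2 nM LDHA, 0.2 mM sodium pyruvate and 0.06 mM NADH at pH 7.4.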
# S2 tox: viability counter-screen for ATXN expression inhibitors; Potency, µM (doses to about 56.7 µM), usual class: cytotoxic; 400,000 tested, 0.49% active; S2 cells (HEK-293 line with an ATXN2-luciferase reporter) viability, CellTiter-Fluor protease fluorescence, 24 h; also: nearly all actives have a fitted effect of over 40% in size
# IDH1 R132H inh: blocks human mutant IDH1 R132H enzyme | Potency, µM (top dose mostly 76.6 µM), hits mostly inhibitors | IDH1-R132H enzyme, NADPH consumption, diaphorase/resazurin fluorescence | AID 602179 | 390,000 tested, 0.093% active | O75874; also: nearly all actives have a fitted effect of over 65% in size
# Target sequence (O75874 whole entry R132H, stated change not applied): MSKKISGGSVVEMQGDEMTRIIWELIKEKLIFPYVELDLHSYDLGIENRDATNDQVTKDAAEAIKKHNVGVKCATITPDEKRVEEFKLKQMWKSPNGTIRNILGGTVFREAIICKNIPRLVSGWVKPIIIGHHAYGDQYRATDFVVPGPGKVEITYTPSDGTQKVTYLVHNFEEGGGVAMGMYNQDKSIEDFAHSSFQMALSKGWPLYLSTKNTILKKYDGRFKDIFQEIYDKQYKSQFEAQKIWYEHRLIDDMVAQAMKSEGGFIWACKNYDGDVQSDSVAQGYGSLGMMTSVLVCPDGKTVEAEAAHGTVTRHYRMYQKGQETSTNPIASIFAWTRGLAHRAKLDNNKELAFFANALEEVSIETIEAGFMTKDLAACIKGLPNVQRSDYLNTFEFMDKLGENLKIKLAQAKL
#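 IDH1-R132H (0.5 ug/mL dispensed) in pH 7.5 Tris buffer was preincubated 30 min with compound, then given a substrate mix of 0.016 mM NADPH and 2 mM alpha-KG for 80 min at room temperature; remaining NADPH was read by diaphorase/resazurin fluorescence.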
# ATXN2 expr inh: inhibitors of ATXN2 expression; HEK-293 ATXN2-luciferase reporter, luminescence, 24 h; Potency, µM (highest dose often 57 µM), usual class: inhibitors; 360,000 tested, 0.72% active; AID 1745845; also: nearly all actives have a fitted effect of over 55% in size
#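 ATXN2-luciferase reporter cells (luciferase flanked by upstream and downstream ATXN2 gene portions) were treated 24 h at 37 °C with compounds at up to 57 uM. SteadyGlo luminescence gave expression; GF-AFC fluorescence gave viability.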
# A number is an active result; – = inactive; ? = inconclusive; · = not tested or not shown; ! = not active in a repeat; [ ] = remark or other dose. Unless noted, calls follow the shape of the dose curve; as a rule, active = well fitted curve in the direction sought with a large enough effect; inconclusive = small, poorly fitted or top-dose-only effect, or another doubt; inactive = no such curve, though single readings can be large; an effect the other way counts as inactive or inconclusive.
SMILES,HepG2 tox,TGFb inhibitor,LDHA block,S2 tox,IDH1 R132H inh,ATXN2 expr inh
Cc1c(C2=CCN(S(=O)(=O)c3ccc(Cl)cc3)CC2)c2ccccc2n1CC(=O)N1CCCC1,–,–,–,–,–,–
CCN(CC)c1ccc(NC2=C(Cl)C(=O)c3ccccc3C2=O)cc1,–,?,–,10µM,–,20µM
CCCCCC(=O)Nc1cc(N(C)C)nc2ccccc12,–,–,–,–,–,–
O=[N+]([O-])c1cccc(CN2CCN(Cc3ccco3)CC2)c1,–,–,-43,–,–,–
Nc1csnc1C(=O)O,–,–,–,?,–,–
CCc1ccccc1NC(=O)Cn1ccn(-c2ccc(OC)cc2)c(=O)c1=O,–,–,–,–,–,–
COc1ccc(C(=O)N/N=C/c2ccccc2OC(=O)c2ccccc2)cc1,–,?,–,?,–,–
COc1ccc(SN=C2C(C)=CC(=O)C=C2C)cc1,–,–,–,–,–,?
CCCCc1c(C)c(C#N)c2[nH]c3ccccc3n2c1=O,–,3.2µM,–,–,–,?
Cc1c(Cl)cccc1-n1ncc(C(=O)N2CCOCC2)c1C1CCN(C(=O)OC(C)(C)C)CC1,–,–,–,–,–,–
Cc1ccc2[nH]c3c(=O)n(CC(=O)N4CCCC(C)C4)ncc3c2c1 (centres undefined),–,–,–,–,–,–
CS(=O)(=O)N(CC(O)CON=C1c2ccccc2-c2ccccc21)c1ccc(F)cc1 (centres undefined),–,18µM,–,–,–,?
COc1ccc(C(=O)Nc2cccc(C(=O)N/N=C/c3ccc(OC)cc3OC)c2)cc1,–,–,–,–,–,11µM
CCOC(=O)c1ccccc1NC(=O)CCc1nc(-c2ccc(C)cc2)no1,–,–,–,·,–,·
COc1ccc(C2CC(c3cccs3)=NN2C(=O)c2ccccc2)cc1OC (centres undefined),–,–,–,?,–,–
O=C(NCc1ccccc1)C1=C[C@@H](c2csc3ccccc23)C[C@@H](OCCCCO)O1,–,?,–,?,–,5.6µM
CCN(CC)C(=O)[C@H]1C[C@H](CC(=O)NCCCOC)C(=O)N2CCc3c([nH]c4cc(-c5ccco5)ccc34)[C@]12C,–,–,–,–,–,–
CCc1nnc(NC(=O)c2ccncc2)s1,–,–,–,–,–,–
CCc1ccc2c(c1)C(=O)C(=O)N2CCS(=O)(=O)c1ccccc1,–,?,–,–,–,·
O=C(Oc1ccc(F)cc1)c1cccnc1,–,–,–,–,–,·
Cc1c(N/N=C(\C#N)C(=O)c2ccc(Cl)cc2)c(=O)n(-c2ccccc2)n1C,–,?,–,?,–,7.9µM
Cn1c(O)c(N=NC(=O)c2cc(-c3cccs3)nc3ccccc23)c2ccccc21,–,?,–,?,–,–
COc1ccc(-c2onc(C)c2C)cc1S(=O)(=O)NCC1CCN(Cc2ccccc2F)CC1,–,–,–,·,–,·
COC1=CC(=O)c2ccccc2C1=O,2.24µM,1.41µM,–,–,–,28.2µM
COc1ccc(C2CC(c3cccs3)=NN2C(=O)CCl)cc1OC (centres undefined),7.1µM,10µM,–,11µM,–,13µM
SMILES,HepG2 tox,TGFb inhibitor,LDHA block,S2 tox,IDH1 R132H inh,ATXN2 expr inh
Nc1ncn([C@@H]2O[C@H](CO)[C@@H](O)[C@H]2O)c(=O)n1,–,11.2µM,–,–,–,6.31µM!
COc1cc(-c2ccc3sc(-c4ccsc4)c(C#CCO)c3c2)cc(OC)c1OC,–,15.8µM,–,?,–,25.1µM
N/C(=C\C(=O)c1cc(Cl)ccc1O)C(Cl)(Cl)Cl,–,10µM,–,?,–,20µM
CNC(=O)c1sc(SC)cc1-c1ccc(Cl)cc1,–,–,–,–,–,–
COc1cc(OC)nc(-n2ncc(Br)c(Br)c2=O)n1,11µM,3.5µM,–,·,–,?
COc1ccc2[nH]c(=O)c(CNc3ccccc3OC)cc2c1,–,–,–,–,–,–
CCC(C)Sc1nc2c(c(=O)[nH]c(=O)n2C)n1Cc1ccccc1Cl (centres undefined),–,–,–,?,–,–
Cc1ccccc1CNC(=O)C(=O)NCC(c1ccco1)S(=O)(=O)c1ccccc1 (centres undefined),–,–,–,·,–,·
Cc1ccc(Cn2c(Cc3ccccc3)nc3ccccc32)cc1,16µM!,?,–,?,–,?
COc1ccc(/C=C2\CN(Cc3ccccc3)C/C(=C\c3ccc(OC)cc3)C2=O)cc1,–,11.2µM,–,?,–,?
Clc1ccc(SCc2cc(N3CCOCC3)nc(-c3ccccn3)n2)cc1,–,?,–,?,–,6.31µM
CCNC1=C(Cl)C(=O)c2ccccc2C1=O,13µM,?,–,–,–,–
CCOC(=O)CCC(=O)O[C@H]1[C@H](O[C@@H]2[C@@H](C)[C@H](O[C@H]3C[C@@](C)(OC)[C@@H](O)[C@H](C)O3)[C@@H](C)C(=O)O[C@H](CC)[C@@](C)(O)[C@H](O)[C@@H](C)C(=O)[C@H](C)C[C@@]2(C)O)O[C@H](C)C[C@@H]1N(C)C,–,–,–,–,–,–
CC(C)(C)OC(=O)N1CCC(c2c(C(=O)N3CCN(c4ncccn4)CC3)cnn2-c2cccc(F)c2)CC1,–,–,–,–,–,–
O=C(Nc1nc(-c2ccccn2)cs1)c1ccccc1-n1cnnn1,–,?,–,?,–,10µM
c1ccc(-c2nnc(-c3ccccn3)s2)nc1,–,–,–,–,–,8.9µM
CC1CCCCN1CCCNC(=O)c1ccc2c(c1)NC(=O)CN2C (centres undefined),–,–,–,–,–,·
Cc1coc2c1c(C)cc1oc(=O)c(CC(=O)N[C@H](C(=O)O)C(C)C)c(C)c12,–,–,–,–,–,–
COc1cccc(/C=N/NC(=O)C(=O)Nc2ccccc2OC(F)(F)C(F)F)c1O,–,–,–,?,–,10µM
O=C(NC(c1ccc(F)cc1)c1ccc2ccccc2n1)C1CCN(CCOc2ccc(Cl)cc2Cl)CC1 (centres undefined),11µM,?,–,·,·,?
Cc1nc2c(C(=O)N(C)Cc3ccccc3)c[nH]n2c(=O)c1Cc1ccc(Cl)cc1,–,?,–,–,–,–
N#CC1C(=O)c2ccccc2C1c1ccccc1 (centres undefined),14.1µM,?,–,?,–,?
CCCCCCSc1cc(-c2nc3ccc(C)cn3c2NCc2ccccc2)ccc1OC,–,?,–,20µM,–,–

# Bioassay records deposited in PubChem by National Center for Advancing Translational Sciences (NCATS).
